Results filed as inconclusive are left out. Entries that show only a call come without a potency. Active and inactive are the calls of the source. The call rests on the fitted dose curve; in most records, active means well fitted curve in the direction sought with a large enough effect; inconclusive means small, poorly fitted or top-dose-only effect, or another doubt; inactive means no such curve, though single readings can be large; an effect the other way counts as inactive or inconclusive.

The nature of the first test: Primary redox qHTS assay for identification of artifact compounds. (AID 1845223). Conditions: Amplex Red/HRP redox cycling with DTT, fluorescence; series mostly up to 53.8 µM. The essentials: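 Redox-cycling detection via DTT (250 uM final) oxidation coupled to Amplex Red (25 uM)/HRP (250 mU/mL) in HBSS. 15 min preincubation plus 30 min after DTT, room temperature. Ex/Em 525/598 nm; 4-parameter Hill fit against DMSO and 10 uM DA3003.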
For orientation: Quantitative high-throughput screening tests each substance at several concentrations.
Regarding `O=C1Cc2cc(CCN3CCN(c4nsc5ccccc45)CC3)c(Cl)cc2N1`, the call was inactive.

Regarding `CC[C@@]1(O)C(=O)OCc2c1cc1n(c2=O)Cc2cc3c(CN(C)C)c(O)ccc3nc2-1`, the outcome was inactive.

Turning to `Cc1cc(C(C)(C)C)c(O)c(C)c1CC1=NCCN1`, the compound was called inactive.

Turning to `CS(=O)(=O)CCNCc1ccc(-c2ccc3ncnc(Nc4ccc(OCc5cccc(F)c5)c(Cl)c4)c3c2)o1`, the result was inactive.

`Clc1ccc2c(c1)C(N1CCNCC1)=Nc1ccccc1O2`: the outcome was inactive.

As to `O=C(c1ccc(F)cc1)C1CCN(CCn2c(=O)[nH]c3ccccc3c2=O)CC1`, the compound was called inactive.

As to `CNCCCC12CCC(c3ccccc31)c1ccccc12`, the call was inactive.

As to `Cc1ccc(-c2cc(C(F)(F)F)nn2-c2ccc(S(N)(=O)=O)cc2)cc1`, the compound was called inactive.

The nature of another test: Quantitative High-Throughput drug screen in 47 multiple myeloma cell lines against the NCATS MIPE library collection: FR4_PLB cell viability assay (AID 1918924; further: nearly all actives have a fitted effect of over 35% in size; further: potency means the concentration at half of the fitted maximal effect). Conditions: FR4_PLB myeloma cells viability, CellTiter-Glo ATP, 48 h; series mostly up to 45.8 µM. The essentials:
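Relative luminescence from CellTiter-Glo served as the viability signal, referenced to DMSO-treated (100%) and cell-free medium (0%) controls. Treatment lasted 48 hours at 37C with 500 cells per well.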
A general note: ATP-based viability assays read luminescence as a measure of living cells.
For the compound `CN(C)CCOC(c1ccccc1)c1ccccc1`, the Potency entry is “inactive”.

In the case of `CN1C2CCC1CC(OC(=O)C(CO)c1ccccc1)C2` (stereo not given), the Potency entry was “inactive”.

In the case of `CCN1CCCC1CNC(=O)c1cc(S(=O)(=O)CC)c(N)cc1OC` (stereo not given), the Potency result is “inactive”.

On to `O=C(Nc1ccc([N+](=O)[O-])cc1Cl)c1cc(Cl)ccc1O`, for which the Potency is 2.09 µM (active).

In the case of `CC[C@@]1(O)C(=O)OCc2c1cc1n(c2=O)Cc2cc3c(CN(C)C)c(O)ccc3nc2-1`, the Potency was 2.64 µM (active).

For `CS(=O)(=O)Nc1ccc([N+](=O)[O-])cc1Oc1ccccc1`, the Potency result is “inactive”.

For the compound `Cc1cc(C(C)(C)C)c(O)c(C)c1CC1=NCCN1`, the Potency entry was “inactive”.

As to `CS(=O)(=O)CCNCc1ccc(-c2ccc3ncnc(Nc4ccc(OCc5cccc(F)c5)c(Cl)c4)c3c2)o1`, the Potency is 14.8 µM (active).

For the compound `CC(=O)OCC(CCn1cnc2cnc(N)nc21)COC(C)=O`, the Potency result was “inactive”.

Take `NCCS(=O)(=O)O`: the Potency result was “inactive”.

As for `O=C1c2c(O)ccc(O)c2C(=O)c2c(NCCNCCO)ccc(NCCNCCO)c21`, the Potency is 1.66 µM (active).

As to `O=C(C1CCCCC1)N1CC(=O)N2CCc3ccccc3C2C1` (stereo not given), the Potency entry is “inactive”.

With `Cc1cc(C(C)(C)C)cc(C)c1CC1=NCCN1`, the Potency entry was “inactive”.

For `NC(=O)OCC(COC(N)=O)c1ccccc1`, the Potency result was “inactive”.

In the case of `CC(C)C(=O)Nc1ccc([N+](=O)[O-])c(C(F)(F)F)c1`, the Potency result is “inactive”.

For `CC1(C)O[C@H]2CC(=O)OC[C@]23[C@H]2CC[C@@]4(C)[C@H](c5ccoc5)OC(=O)[C@H]5O[C@]54[C@]2(C)C(=O)C[C@@H]13`, the Potency entry is “inactive”.

As to `CCC1(c2ccccc2)C(=O)NCNC1=O`, the Potency result was “inactive”.

On to `CCOC(=O)Nc1ccc(NCc2ccc(F)cc2)nc1N`, for which the Potency result was “inactive”.

With `CN1CCC(=C2c3ccccc3CC(=O)c3sccc32)CC1`, the Potency entry was “inactive”.

In the case of `Cn1c(=O)c2[nH]cnc2n(C)c1=O`, the Potency entry was “inactive”.

Take `CN1CCN(CCCN2c3ccccc3Sc3ccc(Cl)cc32)CC1`: the Potency was 23.5 µM (active).

Regarding `Clc1ccc2c(c1)C(N1CCNCC1)=Nc1ccccc1O2`, the Potency result is “inactive”.

With `CC#C[C@]1(O)CC[C@H]2[C@@H]3CCC4=CC(=O)CCC4=C3[C@@H](c3ccc(N(C)C)cc3)C[C@@]21C`, the Potency is 1.66 µM (active).

Take `Cn1cnc2c1c(=O)[nH]c(=O)n2C`: the Potency was 26.4 µM (active).

As for `O=C(c1ccc(F)cc1)C1CCN(CCn2c(=O)[nH]c3ccccc3c2=O)CC1`, the Potency entry is “inactive”.

On to `CN(CCOc1ccc(NS(C)(=O)=O)cc1)CCc1ccc(NS(C)(=O)=O)cc1`, for which the Potency entry was “inactive”.

In the case of `NC(=O)NO`, the Potency is 3.32 µM (active).

As for `CNCCCC12CCC(c3ccccc31)c1ccccc12`, the Potency is 20.9 µM (active).

`Cc1ccc(-c2cc(C(F)(F)F)nn2-c2ccc(S(N)(=O)=O)cc2)cc1`: the Potency result is “inactive”.

Take `Nc1nc2c(ncn2COC(CO)CO)c(=O)[nH]1`: the Potency was 26.4 µM (active).

Consider `CN(C)CCCN1c2ccccc2CCc2ccc(Cl)cc21`, for which the Potency is 1.18 µM (active).

As to `COc1ccccc1N1CCN(CC(O)COc2cccc3ccccc23)CC1` (stereo not given), the Potency result was “inactive”.

Another test in a line: Quantitative High-Throughput drug screen in 47 multiple myeloma cell lines against the NCATS MIPE library collection: Delta47_JCRB cell viability assay (AID 1918925; further: nearly all actives have a fitted effect of over 45% in size; further: potency means the concentration at half of the fitted maximal effect). As to conditions: Delta47 myeloma viability, CellTiter-Glo ATP, 48 h; series mostly up to 45.8 µM. The essentials: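 qHTS of the MIPE 4.0 collection: 500 myeloma cells/well, 48 h drug exposure at 37C in 5% CO2, then CellTiter-Glo for 5 min at room temperature before luminescence reading.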
Turning to `CN(C)CCOC(c1ccccc1)c1ccccc1`, the Potency was 8.33 µM (active).

Take `CN1C2CCC1CC(OC(=O)C(CO)c1ccccc1)C2` (stereo not given): the Potency entry is “inactive”.

As for `CCN1CCCC1CNC(=O)c1cc(S(=O)(=O)CC)c(N)cc1OC` (stereo not given), the Potency result was “inactive”.

As to `O=C(Nc1ccc([N+](=O)[O-])cc1Cl)c1cc(Cl)ccc1O`, the Potency is 1.32 µM (active).

As to `O=C1Cc2cc(CCN3CCN(c4nsc5ccccc45)CC3)c(Cl)cc2N1`, the Potency is 23.5 µM (active).

For `CC[C@@]1(O)C(=O)OCc2c1cc1n(c2=O)Cc2cc3c(CN(C)C)c(O)ccc3nc2-1`, the Potency was 0.469 µM (active).

As for `CS(=O)(=O)Nc1ccc([N+](=O)[O-])cc1Oc1ccccc1`, the Potency entry was “inactive”.

For the compound `Cc1cc(C(C)(C)C)c(O)c(C)c1CC1=NCCN1`, the Potency result was “inactive”.

Consider `CS(=O)(=O)CCNCc1ccc(-c2ccc3ncnc(Nc4ccc(OCc5cccc(F)c5)c(Cl)c4)c3c2)o1`, for which the Potency is 0.235 µM (active).

Turning to `CC(=O)OCC(CCn1cnc2cnc(N)nc21)COC(C)=O`, the Potency entry was “inactive”.

Take `NCCS(=O)(=O)O`: the Potency entry is “inactive”.

Consider `O=C1c2c(O)ccc(O)c2C(=O)c2c(NCCNCCO)ccc(NCCNCCO)c21`, for which the Potency is 0.132 µM (active).

Take `O=C(C1CCCCC1)N1CC(=O)N2CCc3ccccc3C2C1` (stereo not given): the Potency entry is “inactive”.

With `Cc1cc(C(C)(C)C)cc(C)c1CC1=NCCN1`, the Potency entry is “inactive”.

Turning to `NC(=O)OCC(COC(N)=O)c1ccccc1`, the Potency result is “inactive”.

`CC(C)C(=O)Nc1ccc([N+](=O)[O-])c(C(F)(F)F)c1`: the Potency is 3.32 µM (active).

Regarding `CCC1(c2ccccc2)C(=O)NCNC1=O`, the Potency was 2.96 µM (active).

For the compound `CCOC(=O)Nc1ccc(NCc2ccc(F)cc2)nc1N`, the Potency result is “inactive”.

`CN1CCC(=C2c3ccccc3CC(=O)c3sccc32)CC1`: the Potency is 8.33 µM (active).

For `Cn1c(=O)c2[nH]cnc2n(C)c1=O`, the Potency entry is “inactive”.

In the case of `CN1CCN(CCCN2c3ccccc3Sc3ccc(Cl)cc32)CC1`, the Potency is 18.7 µM (active).

For the compound `CC#C[C@]1(O)CC[C@H]2[C@@H]3CCC4=CC(=O)CCC4=C3[C@@H](c3ccc(N(C)C)cc3)C[C@@]21C`, the Potency was 0.59 µM (active).

As for `Cn1cnc2c1c(=O)[nH]c(=O)n2C`, the Potency was 14.8 µM (active).

On to `CN(CCOc1ccc(NS(C)(=O)=O)cc1)CCc1ccc(NS(C)(=O)=O)cc1`, for which the Potency result was “inactive”.

For `NC(=O)NO`, the Potency is 2.35 µM (active).

For the compound `CNCCCC12CCC(c3ccccc31)c1ccccc12`, the Potency is 18.7 µM (active).

As to `Cc1ccc(-c2cc(C(F)(F)F)nn2-c2ccc(S(N)(=O)=O)cc2)cc1`, the Potency is 16.6 µM (active).

Regarding `Nc1nc2c(ncn2COC(CO)CO)c(=O)[nH]1`, the Potency was 18.7 µM (active).

As for `CN(C)CCCN1c2ccccc2CCc2ccc(Cl)cc21`, the Potency is 1.18 µM (active).

For `COc1ccccc1N1CCN(CC(O)COc2cccc3ccccc23)CC1` (stereo not given), the Potency result is “inactive”.

These data come from PubChem BioAssay (NCATS).
